Reference: PubChem BioAssay AID504834 (National Center for Advancing Translational Sciences (NCATS), 2011)
About 22,000 (6.9%) of roughly 320,000 compounds were called active. About 27% were inconclusive and are not listed. This excerpt belongs to a sample that is enriched for actives. A number with no mark means an inactive call. Calls follow the shape of the dose curve; as a rule, active = well fitted inhibition curve with a large enough effect; inconclusive = small, poorly fitted or top-dose-only effect, or another doubt; inactive = no such curve, though single readings can be large or run the other way.

assay: Primary qHTS for delayed death inhibitors of the malarial parasite plastid, 96 hour incubation; details: P. falciparum luciferase reporter growth; series mostly up to 28.7 µM; activity change, negative = inhibition: at the top concentration
How it was run: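 96 h incubation, 37 C, 5% CO2, of luciferase-reporter P. falciparum-infected RBCs (2% hematocrit, 0.05% parasitemia final) with test compounds; endpoint luminescence.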
% is scaled to controls: 0 for no effect and ±100 for the full control effect; potency is read from the fitted curve at half-maximal effect.

Compound | activity change, negative = inhibition [%] | Potency
COc1ccc(CNC(=O)C(=O)NCC2OCCN2C(=O)c2ccc(OC)cc2)cc1 (centres undefined) | -5.85 | 
O=C(COC(=O)CCCN1C(=O)c2cccc3cccc(c23)C1=O)NC1CCS(=O)(=O)C1 (centres undefined) | 30.8 | 
CC(=O)Oc1ccc(N(C(C)=O)S(=O)(=O)c2ccc3ccccc3c2)cc1Br | 18 | 
COCCn1c(SCC(=O)Nc2cc(OC)ccc2OC)nc2c(c1=O)SC(C)C2 (centres undefined) | -29.5 | 
CC(OC(=O)C1CC(=O)N(Cc2ccccc2)C1)C(=O)Nc1ccccc1[N+](=O)[O-] (centres undefined) | 49.9 | 
CCCN(CC(=O)Nc1ccc(C(N)=O)cc1)CC(=O)Nc1ccccc1C | 3.33 | 
COCCCC1CCN(C(=O)C2CCC(=O)N(C3CCCCCC3)C2)CC1 (centres undefined) | 24.7 | 
CCN(Cc1ccccc1)C(=O)CCS(=O)(=O)c1ccc2c(c1)oc(=O)n2C | 7.96 | 
CC(=O)c1c(C)n(-c2ccc(C)cc2)c2ccc(O)cc12 |  | 7.38 µM (active)
O=C(O)/C=C/c1cn(Cc2ccccc2)nc1-c1cccs1 | 2.18 | 
O=C(COC(=O)CNS(=O)(=O)c1ccc(F)c(F)c1F)NC1CCCC1 | 15 | 
O=C(Nc1ccccc1-c1nc2ccccc2[nH]c1=O)c1cccs1 | -24.4 | 
O=C1NS(=O)(=O)c2ccccc21 | 13.4 | 
CC(C)OC(=O)CN1C(=O)C(=O)c2ccccc21 |  | 2.08 µM (active)
Cc1ccc(CNC(=O)c2c(-c3ccccc3)noc2C)cc1 | 1.58 | 
CC1CCN(S(=O)(=O)c2ccc3c(ccn3CC(=O)O)c2)CC1 | -20.2 | 
Cc1cccc(NC(=O)C2CCCN(C(=O)Nc3ccc(F)cc3)C2)c1C (centres undefined) | 33.5 | 
COC(=O)C1=CO[C@@H](O[C@@H]2O[C@H](CO)[C@@H](O)[C@H](O)[C@H]2O)C2C1C[C@H](O)[C@@H]2C (some centres undefined) | 37.1 | 
CC(C)(C)c1ccc(Oc2ccc(N)cc2)cc1 | 27.6 | 
CCc1ccc(S(=O)(=O)NCC(O)COc2ccc(OC)cc2)cc1 (centres undefined) | 30.5 | 
COC(=O)CN1C(C)=Nc2ccc(Br)cc2C1c1ccccc1 (centres undefined) | -2.01 | 
CCOc1ccc2nc(N3CCCN(C(=O)Nc4ccccc4C)CC3)c(C#N)cc2c1 |  | 13.1 µM (active)
CC(/C=C/C1(O)C(C)CC(=O)CC1(C)C)OC1OC(CO)C(O)C(O)C1O (centres undefined) | 57.5 | 
COc1ccc(NC(=O)CCC(=O)Nc2cc(OC)c(NC(=O)c3ccco3)cc2OC)c(OC)c1 | 2.14 | 
COc1cc(C(=O)N(Cc2ccc(N(C)C)cc2)C2CCS(=O)(=O)C2)cc(OC)c1OC (centres undefined) | -19.2 | 

Compound | activity change, negative = inhibition [%] | Potency
Cc1ccc(CNC(=O)C(=O)c2cn(CC(=O)N3CCOCC3)c3ccccc23)cc1 | 41.8 | 
Cc1ccc(Nc2ncnc3c2cnn3C)c(C)c1 | -14.4 | 
CC(Sc1ncnc2c1cnn2-c1ccccc1)C(=O)Nc1ccc(N2CCOCC2)cc1 (centres undefined) | 52.5 | 
CC(C)NC(=O)CSc1nnc(COc2ccccc2Cl)o1 | -6.92 | 
O=C(NC1CCCC1)C(c1c(F)cccc1Cl)N(C(=O)c1csnn1)C1CC1 (centres undefined) | -4.38 | 
COc1ccc(S(=O)(=O)c2c[nH]c(=S)[nH]c2=O)cc1Cl | 37.2 | 
Cc1cc(C)cc(NC(=O)N2CCCCCCC2)c1 | -12.7 | 
COc1ccc(NC(=O)CC2COc3ccccc3O2)c(OC)c1 (centres undefined) | 245 | 
O=C(Nc1nc2c(F)cc(F)cc2s1)C1COc2ccccc2O1 (centres undefined) | -7.95 | 
CC(=O)Nc1cccc(-c2cnc3ccccc3n2)c1 | -1.47 | 
C=CC1C(OC2OC(CO)C(O)C(O)C2O)OC=C(C(=O)OC)C1CC1CC(=O)CC(CC(=O)CCc2ccc(O)cc2)O1 (centres undefined) |  | 5.22 µM (active)
O=C(CSc1ccc(-c2ccco2)nn1)NCc1ccc2c(c1)OCO2 | -19.1 | 
O=C1/C(=C/c2coc3ccc(O)cc3c2=O)SC(=S)N1c1ccccc1 | 75.1 | 
Cn1c(SCC(=O)N2CCCCC2)nc2c(c1=O)SCC2 | -11.4 | 
CCOc1ccc(C(=O)COC(=O)c2ccc(-n3cnnn3)cc2)cc1 | -1.17 | 
O=C(NCCc1c[nH]c2ccc(Cl)cc12)c1ccc([N+](=O)[O-])cc1 | -56.9 | 
COCCn1c(SCc2nc3cc(OC)c(OC)cc3c(=O)[nH]2)nnc1-c1ccncc1 | 40.9 | 
COC(=O)c1ccc(/C=C2/C(=O)Oc3ccccc32)cc1 | 17.3 | 
Cc1noc(C)c1COc1ccccc1C(=O)N(C)CC(=O)Nc1cccc(F)c1 | 16.9 | 
Cc1ccc(Nc2nc(-c3ccc(O)cc3O)cs2)nc1 | 20.1 | 
COc1ccc(C(=O)NCc2nnc(SCCOc3ccccc3)n2C)cc1 | 11.2 | 
CCN(CC)c1ccc(NC(=O)CN2C(=O)NC3(CCc4ccccc43)C2=O)cc1 (centres undefined) | 29.7 | 
COC(=O)c1cc(NC(=O)c2nn(C)c(=O)c3ccccc23)cc(C(=O)OC)c1 | 59.9 | 
COc1ccc(-c2c(NC(=O)c3ccco3)oc3ccc(Cl)cc3c2=O)cc1 | -23.7 | 
COc1ccc(-n2nc(C(=O)Nc3cc(OC)c(OC)c(OC)c3)c3ccccc3c2=O)c(OC)c1 |  | 8.28 µM (active)

Compound | activity change, negative = inhibition [%] | Potency
O=C(c1ccco1)N1CCN=C1SCc1cccc(Cl)c1 |  | 10.4 µM (active)
CCN(CC)c1ccc(/C=N/NC(=O)CNC(=O)c2cccs2)cc1 | 34.7 | 
Cc1ccc(S(=O)(=O)N(CC(=O)NCCSC2CCCCC2)c2ccccc2F)cc1 |  | 1.65 µM (active)
O=C(CSc1nc2ccccc2[nH]1)N/N=C/C=C\c1ccccc1[N+](=O)[O-] | -5.62 | 
COc1cc([N+](=O)[O-])ccc1NC(=O)COC(=O)CCOc1ccc(C)cc1 | -0.415 | 
CSCCC(NS(=O)(=O)c1ccc2c(c1)oc(=O)n2C)C(=O)NCc1ccccc1 (centres undefined) | 7.38 | 
CCOC(=O)Cn1c(O)c(N=NC(=O)CNC(=O)Cc2ccccc2)c2ccccc21 | 18.9 | 
COc1ccccc1N1CCN(S(=O)(=O)CCNC(=O)c2ccc(OC(C)C)cc2)CC1 | 13.5 | 
CCCCc1cc(=O)oc2c(C)c(OCC(=O)N3CCC(C(N)=O)CC3)ccc12 | 19.5 | 
COc1cccc(NC(=O)CCNS(=O)(=O)c2ccc3c(c2)oc(=O)n3C)c1 |  | 7.38 µM (active)
CCOC(=O)c1c(NC(=O)CCl)sc(C(=O)N(CC)CC)c1C |  | 9.28 µM (active)
COc1ccc2c(c1)OC(O)(C(F)(F)C(F)F)CC2=O (centres undefined) |  | 0.828 µM (active)
Cc1ccnc(NC(=O)CCC(=O)N(CC(=O)NCCc2ccccc2)Cc2cccs2)c1 | 40.5 | 
CC(C)(C)C(=O)CN1C2=NCCN2c2ccccc21 | -4.41 | 
CCC(C)NC(=O)c1c(N)n(/N=C/c2cccs2)c2nc3ccccc3nc12 (centres undefined) |  | 10.4 µM (active)
CCSCc1nc(N)nc(NCCc2ccccc2)n1 | 0 | 
CC(=O)Nc1ccc(-c2csc(NC=C3C(=O)OC(C)(C)OC3=O)n2)cc1 | 48.3 | 
CC(=O)NC1(c2cccc(F)c2)CCN(CC(=O)NC(C)C)CC1 |  | 1.85 µM (active)
O=[N+]([O-])c1ccc(N2CCSCC2)cc1O | 23.3 | 
Brc1ccc2ncnc(NCc3cccnc3)c2c1 | -2.48 | 
N#Cc1cccc(CN2CCC(=O)N(CCO)CC2)c1 | 93 | 
Cc1ccc(C(=O)N2CCCC2)c(F)c1F | 43.2 | 
COc1ccc(NC(=O)CSc2ccc(-c3ccco3)nn2)c(OC)c1 |  | 14.7 µM (active)
O=C1c2ccccc2S(=O)(=O)N1Cc1c(F)cccc1Cl | 2.02 | 
COc1cccc(/C=C2\C=C(c3ccc(C)cc3)OC2=O)c1OC(C)=O | 32.9 | 

Compound | activity change, negative = inhibition [%] | Potency
CCC(C)N1C(=O)S/C(=C/c2ccc(Sc3nc4ccccc4[nH]3)o2)C1=O (centres undefined) |  | 1.65 µM (active)
CC1CCN(C(=O)COC(=O)c2cc(=O)[nH]c3ccccc23)CC1 | 2.14 | 
CCCc1nc2c(c(=O)c3ccccc3n2C)c(=O)n1C1CCCCCC1 |  | 14.7 µM (active)
COc1ccc2cc1Oc1ccc(cc1)C[C@H]1c3cc(c(OC)cc3CCN1C)Oc1c(O)c(OC)cc3c1[C@H](C2)N(C)CC3 |  | 1.85 µM (active)
CC(C)[C@H](NC(=O)OCc1ccccc1)C(=O)OCc1ccccc1 | 19.1 | 
O=C(CN(Cc1ccccc1)C(=O)CCC(=O)Nc1ccccn1)NCCc1ccccc1 |  | 13.1 µM (active)
CC1CCN(C(=O)c2cccc(S(=O)(=O)N3CCCc4ccccc43)c2)CC1 | -9.51 | 
CCn1c(SCC(=O)Nc2ccc3c(c2)OCCO3)nc2c(c1=O)SC(C)C2 (centres undefined) | 6.59 | 
CCOC(=O)Nc1sc(C(=O)N(C)C)c(C)c1C(=O)OCC | 207 | 
COc1ccc(NC(=O)CN2C(=O)COc3ccc(S(=O)(=O)N4CCOCC4)cc32)cc1 | -0.78 | 
Cc1ccc(-n2c(SCC(=O)N/N=C/C=C/c3ccccc3[N+](=O)[O-])nc3ccccc3c2=O)cc1 |  | 10.4 µM (active)
O=C(Nc1cccc(-n2cnnn2)c1)c1cccnc1 | 33.7 | 
O=C(Nc1ccccc1C(=O)N1CCCCCC1)c1ccccc1Cl | 21.4 | 
Cc1cccc2c1cnn2C(=O)CCC(=O)NC1CCCCC1 |  | 13.1 µM (active)
COc1ccccc1-c1c(C#N)c(N)nc2c1CCC2 | 14.8 | 
O=C(CSc1nnc(CNC(=O)c2ccc(F)cc2)o1)Nc1ccc2c(c1)OCO2 | 17.8 | 
O=C1c2ccccc2C(=O)C1c1ccccc1F | -0.389 | 
CN(Cc1c(F)cccc1Cl)S(=O)(=O)c1cccs1 | 43 | 
CCOc1ccc(NC(=O)C/C(C)=N/NC(=O)Cc2cccs2)cc1 | 3.76 | 
CCn1c(SCC(=O)NC2CC2)nnc1-c1ccccn1 | 1.07 | 
CCN(CC)c1ccc(NC(=O)c2ccc(=O)[nH]c2)cc1S(=O)(=O)Nc1ccc(OC)cc1 |  | 9.28 µM (active)
Cc1ccc(S(=O)(=O)N2CCC(C)CC2)cc1C(=O)NCc1ccccn1 | 6.35 | 
CCCc1ccc(OCC(O)CN2CCN(CCO)CC2)cc1 (centres undefined) |  | 10.4 µM (active)
Nc1c(N(CCO)C(=O)C2CCCCC2)c(=O)[nH]c(=O)n1Cc1ccccc1 | -15.8 | 
